# Assay results published in PubChem BioAssay AID743467 (Broad Institute, 2014).
# This is one part of the list. Records with an inconclusive call do not appear. Activity calls are given as the source filed them.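 The calls were made as follows: active = compound lowering PGC-1a expression with fitted half-maximal concentration at most twice its top tested dose; inconclusive = flat curve with moderate opposite-direction effect, or poor fit; inactive = the rest.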
# Assay: hepatocyte PGC-1a gene expression decrease – cell-based, primary mouse hepatocytes, RT-qPCR, cherry-pick, PGC-1a acetylation activator project, dose response (AID 743467);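 also: 0% = neutral control wells median and 100% = positive control wells median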
# Settings: PGC-1a mRNA qPCR, forskolin, top dose 26 µM, hits give high values; at 26 µM unless noted
row,Structure (SMILES),max activity (PGC-1a expression decrease)
1,CCC(C)(C)n1nnnc1C(c1ccccc1OC)N1CCSCC1 (centres undefined),74.7% (inactive)
2,Cc1cc(C)c2c(-n3cccc3)c(C(=O)NNS(=O)(=O)c3ccc(F)cc3)sc2n1,82.5% [at 8 µM] (inactive)
3,O=C(NCCC1CCCCN1S(=O)(=O)c1cccs1)C(=O)Nc1ccc(F)cc1F (centres undefined),63.6% (inactive)
4,O=C(NCc1ccccc1)C(c1ccccc1)N(C(=O)c1csnn1)c1ccc(F)cc1 (centres undefined),114% [at 8 µM] (inactive)
5,COc1ccc(Nc2nnc(C)c3ccccc23)cc1,52.1% (inactive)
6,O=S(=O)(NCc1ccccc1Br)c1ccccc1Br,65.1% (inactive)
7,CCOC(=O)c1c(-c2ccc(C)cc2C)csc1NC(=O)CSc1nnnn1C,87% [at 8 µM] (inactive)
8,Cc1cc(C(=O)NNS(=O)(=O)c2ccccc2C(F)(F)F)nn1C(C)(C)C,22.5% [at 0.0012 µM] (inactive)
9,CCCCC(=O)Nc1ccc(C(=O)NCCCn2ccnc2)cc1,68.4% [at 0.011 µM] (inactive)
10,CC(C)CCNc1nc(N2CCCC2)c2c(c1C#N)CCN(C)C2,56.4% (inactive)
11,COc1ccc(-n2nnnc2CNC(=O)c2ccc3ccccc3c2)cc1,86.6% [at 0.0038 µM] (inactive)
12,CCOc1ccccc1CN1CCN(C2CCC2)CC1CCO (centres undefined),28.9% [at 8 µM] (inactive)
13,CCOC(=O)c1c(NC(=O)CSc2cn(CC)c3ccccc23)sc2c1CCC2,60.3% (inactive)
14,Cc1ccc(OCC(=O)NCCCNC(=O)c2cccnc2)cc1C,111% (inactive)
